From PubChem BioAssay AID1159580 (chemical genetic matrix, 2015)
“And” between values parts separate entries of the source, which are not always exact repeats. Identical values can stand only once. About 2,000 (36%) of roughly 5,500 compounds were called active. About 18% were inconclusive and are not listed. No stated cut-off is given here; in the data, active means normalized growth mostly below about 0.91 (no sharp cut-off); inconclusive means no clear call, values can overlap the other calls; inactive means mostly above about 0.92. Some of the results follow.

Experiment: chemical genetic growth profiling, strain panel (AID 1159580);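 further: tested at 20 µM; growth read once vehicle control cultures reached saturation at 30 °C; 1 = growth at the plate median or of vehicle wells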
Conditions: growth OD

Measured: normalized growth

CC(C)(C)NCC(O)c1cc(O)cc(O)c1 (stereo not drawn)
inactive: S. cerevisiae deletion strains, locus YKL009W, strain mrt4, stronger effect = lower value 0.961 | S. cerevisiae deletion strains, locus YKL068W, stronger effect = lower value 0.975 | S. cerevisiae deletion strains, locus YKL085W, strain MDH1 (second series), stronger effect = lower value 0.967 | S. cerevisiae deletion strains, locus YKL085W, strain MDH1, stronger effect = lower value 0.967 | S. cerevisiae deletion strains, locus YKL160W, strain elf1, stronger effect = lower value 0.934 | S. cerevisiae deletion strains, locus YKL190W, strain CNB1, stronger effect = lower value 0.994 | S. cerevisiae deletion strains, locus YKR001C, strain vps1, stronger effect = lower value 0.994 | S. cerevisiae deletion strains, locus YKR026C, strain gcn3, stronger effect = lower value 0.983 | S. cerevisiae deletion strains, locus YKR091W, strain srl3, stronger effect = lower value 0.978 | S. cerevisiae deletion strains, locus YLL001W, strain dnm1, stronger effect = lower value 1 | S. cerevisiae deletion strains, locus YLL026W, stronger effect = lower value 0.984 | S. cerevisiae deletion strains, locus YLL041C, strain sdh2, stronger effect = lower value 0.993 | S. cerevisiae deletion strains, locus YLR027C, strain aat2, stronger effect = lower value 0.987 | S. cerevisiae deletion strains, locus YLR039C, strain RIC1, stronger effect = lower value 0.978 | S. cerevisiae deletion strains, locus YLR058C, strain SHM2, stronger effect = lower value 0.987 | S. cerevisiae deletion strains, locus YLR102C, strain apc9, stronger effect = lower value 0.982 | S. cerevisiae deletion strains, locus YLR113W, strain HOG1, stronger effect = lower value 0.981 | S. cerevisiae deletion strains, locus YLR221C, strain rsa3, stronger effect = lower value 1.01 | S. cerevisiae deletion strains, locus YLR258W, strain gsy2, stronger effect = lower value 0.993 | S. cerevisiae deletion strains, locus YLR262C, strain YPT6 (second series), stronger effect = lower value 1 | S. cerevisiae deletion strains, locus YLR262C, strain YPT6, stronger effect = lower value 0.979 | S. cerevisiae deletion strains, locus YLR268W, strain sec22, stronger effect = lower value 0.951 | S. cerevisiae deletion strains, locus YLR320W, strain mms22, stronger effect = lower value 0.981 | S. cerevisiae deletion strains, locus YLR330W, strain CHS5, stronger effect = lower value 0.976 | S. cerevisiae deletion strains, locus YLR342W, strain FKS1 (second series), stronger effect = lower value 0.99 | S. cerevisiae deletion strains, locus YLR342W, strain FKS1, stronger effect = lower value 0.991 | S. cerevisiae deletion strains, locus YLR357W, strain rsc2, stronger effect = lower value 0.967 | S. cerevisiae deletion strains, locus YLR370C, strain arc18, stronger effect = lower value 0.975 | S. cerevisiae deletion strains, locus YLR371W, strain rom2, stronger effect = lower value 0.964 | S. cerevisiae deletion strains, locus YLR384C, strain iki3, stronger effect = lower value 0.988 | S. cerevisiae deletion strains, locus YLR418C, strain cdc73, stronger effect = lower value 0.996 | S. cerevisiae deletion strains, locus YML016C, strain PPZ1, stronger effect = lower value 0.992 | S. cerevisiae deletion strains, locus YML032C, strain rad52, stronger effect = lower value 0.99 | S. cerevisiae deletion strains, locus YML120C, strain ndi1, stronger effect = lower value 0.967 | S. cerevisiae deletion strains, locus YML124C, strain tub3, stronger effect = lower value 0.983 | S. cerevisiae deletion strains, locus YMR058W, strain fet3, stronger effect = lower value 1 | S. cerevisiae deletion strains, locus YMR078C, strain ctf18, stronger effect = lower value 0.976 | S. cerevisiae deletion strains, locus YMR125W, strain sto1, stronger effect = lower value 0.959 | S. cerevisiae deletion strains, locus YMR129W, stronger effect = lower value 0.969 | S. cerevisiae deletion strains, locus YMR205C, strain PFK2, stronger effect = lower value 0.984 | S. cerevisiae deletion strains, locus YMR223W, strain ubp8, stronger effect = lower value 1.02 | S. cerevisiae deletion strains, locus YMR231W, strain pep5, stronger effect = lower value 0.98 | S. cerevisiae deletion strains, locus YMR263W, strain SAP30, stronger effect = lower value 0.984 | S. cerevisiae deletion strains, locus YMR307W, strain GAS1, stronger effect = lower value 1.04 and 0.986 | S. cerevisiae deletion strains, locus YNL067W, strain RPL9B, stronger effect = lower value 0.985 | S. cerevisiae deletion strains, locus YNL071W, strain lat1, stronger effect = lower value 0.995 | S. cerevisiae deletion strains, locus YNL128W, strain TEP1, stronger effect = lower value 1.01 | S. cerevisiae deletion strains, locus YNL175C, strain NOP13, stronger effect = lower value 0.995 | S. cerevisiae deletion strains, locus YNL183C, strain NPR1, stronger effect = lower value 0.943 | S. cerevisiae deletion strains, locus YNL197C, strain WHI3, stronger effect = lower value 1 | S. cerevisiae deletion strains, locus YNL209W, strain ssb2, stronger effect = lower value 0.989 | S. cerevisiae deletion strains, locus YNL224C, strain SQS1, stronger effect = lower value 1.01 | S. cerevisiae deletion strains, locus YNL233W, strain BNI4, stronger effect = lower value 0.993 | S. cerevisiae deletion strains, locus YNL248C, strain rpa49, stronger effect = lower value 0.923 | S. cerevisiae deletion strains, locus YNL271C, strain bni1, stronger effect = lower value 0.985 | S. cerevisiae deletion strains, locus YNL298W, strain CLA4, stronger effect = lower value 0.979 | S. cerevisiae deletion strains, locus YNL307C, strain MCK1, stronger effect = lower value 0.975 | S. cerevisiae deletion strains, locus YNL322C, strain KRE1 (second series), stronger effect = lower value 0.953 | S. cerevisiae deletion strains, locus YNL322C, strain KRE1, stronger effect = lower value 0.979 | S. cerevisiae deletion strains, locus YNR049C, strain mso1, stronger effect = lower value 0.983 | S. cerevisiae deletion strains, locus YNR052C, strain pop2, stronger effect = lower value 0.983 | S. cerevisiae deletion strains, locus YOL006C, strain TOP1, stronger effect = lower value 1.06 | S. cerevisiae deletion strains, locus YOL012C, strain htz1 0.966 | S. cerevisiae deletion strains, locus YOL147C, strain pex11, stronger effect = lower value 0.969 | S. cerevisiae deletion strains, locus YOR001W, strain rrp6, stronger effect = lower value 1.01 | S. cerevisiae deletion strains, locus YOR061W, strain CKA2, stronger effect = lower value 1 | S. cerevisiae deletion strains, locus YOR069W, strain VPS5, stronger effect = lower value 0.986 | S. cerevisiae deletion strains, locus YOR070C, strain gyp1, stronger effect = lower value 0.986 | S. cerevisiae deletion strains, locus YOR080W, strain dia2, stronger effect = lower value 0.996 | S. cerevisiae deletion strains, locus YOR083W, strain WHI5 (second series), stronger effect = lower value 0.987 | S. cerevisiae deletion strains, locus YOR083W, strain WHI5, stronger effect = lower value 0.908 | S. cerevisiae deletion strains, locus YOR106W, strain vam3, stronger effect = lower value 0.933 | S. cerevisiae deletion strains, locus YOR136W, strain idh2, stronger effect = lower value 0.992 | S. cerevisiae deletion strains, locus YOR144C, strain elg1, stronger effect = lower value 0.989 | S. cerevisiae deletion strains, locus YOR184W, strain ser1, stronger effect = lower value 0.991 | S. cerevisiae deletion strains, locus YOR231W, strain MKK1, stronger effect = lower value 1.01 | S. cerevisiae deletion strains, locus YOR265W, strain rbl2, stronger effect = lower value 0.992 | S. cerevisiae deletion strains, locus YOR270C, strain vph1, stronger effect = lower value 0.932 | S. cerevisiae deletion strains, locus YOR290C, strain snf2, stronger effect = lower value 0.967 | S. cerevisiae deletion strains, locus YOR316C, strain cot1, stronger effect = lower value 0.982 | S. cerevisiae deletion strains, locus YPL051W, strain arl3, stronger effect = lower value 0.968 | S. cerevisiae deletion strains, locus YPL055C, strain LGE1, stronger effect = lower value 1.01 and 0.983 | S. cerevisiae deletion strains, locus YPL078C, strain atp4, stronger effect = lower value 0.944 | S. cerevisiae deletion strains, locus YPL106C, strain sse1, stronger effect = lower value 0.97 | S. cerevisiae deletion strains, locus YPL240C, strain hsp82, stronger effect = lower value 1.01 | S. cerevisiae deletion strains, locus YPL241C, strain CIN2, stronger effect = lower value 0.987 | S. cerevisiae deletion strains, locus YPL256C, strain CLN2, stronger effect = lower value 0.959 | S. cerevisiae deletion strains, locus YPR119W, strain clb2, stronger effect = lower value 0.975 | S. cerevisiae deletion strains, locus YPR141C, strain kar3, stronger effect = lower value 0.976 | S. cerevisiae deletion strains, locus YPR163C, strain tif3, stronger effect = lower value 0.978 | S. cerevisiae deletion strains, locus YPR167C, strain met16, stronger effect = lower value 0.974 | S. cerevisiae deletion strains, strain wtn01, stronger effect = lower value 0.99 | S. cerevisiae strains, strain wild type, stronger effect = lower value 0.993
